# The list is not random: actives were taken first. Their share in the collection is about 2.6%.
# aDG glyco act – alpha-DG glycosylation activation. activation, % at 10 µM. Pro5-aDG cells, alpha-DG glycosylation AlphaScreen (IIH6); 0% Pro5, 100% B10-LARGE cell signal. actives 0.22% (n = 360,000);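 active = activation of at least 8% versus controls, or a plate z-score of at least 8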;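 note: Pro5 are CHO cells carrying HIG-tagged alpha-DG that lacks glycosylation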
# TWEAK Fn14 block – inhibitors of TWEAK-Fn14 interaction signaling; TWEAK-stimulated Fn14 reporter cells, luciferase luminescence, 8 h; inhibition, % at 10 µM; actives 2% (n = 360,000); AID 1159606; in the data active = inhibition above about 50%
# LMP1 NFkB inh – Epstein-Barr LMP1 NF-kappaB reporter inhibition; LMP1-induced NF-kappaB luciferase reporter cells, luminescence; inhibition, % at 12.5 µM; actives 0.69% (n = 350,000); AID 504558; in the data active = inhibition above about 41%; inconclusive = no clear call, values can overlap the other calls
# HSP90 refold inh – inhibitors of HSP90 luciferase refolding in rabbit reticulocyte lysate; actives 0.91% (n = 290,000); inhibition, % at 5.6 µM; luciferase refolding luminescence, 3 h;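 active = inhibition above the screen-wide mean plus 3 SD, computed separately per campaign, cut at about 16% in these data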;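 note: inhibitors lower the luminescence because luciferase stays unfolded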
# LGR2 inh – Drosophila LGR2 receptor signaling inhibition; actives 0.35% (n = 380,000); inhibition, % at 9.99 µM; HEK293 LGR2, CRE-luciferase, bursicon-stimulated, 4 h; AID 720647;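 active = drop in luminescence signal, shown as inhibition above about 50% in the replicate tests, limit read from the data, passing the limit was not always enough; inconclusive = probably only some replicates passing the limit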;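 note: agonist challenge used bursicon conditioned medium at about half maximal strength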
# TROY NFkB inh – inhibitors of TROY-dependent NF-kB signaling. Q293 LMP1-TROYcd NF-kB luciferase reporter, 4 h. inhibition, % at 10 µM. actives 0.98% (n = 360,000);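 active = compounds whose plate-normalised and pattern-corrected inhibition of the luciferase reporter signal at the single screening dose is 50% or more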
# Hits are given with their value; 0 = inactive; ? = inconclusive; - = no result shown.
SMILES,aDG glyco act,TWEAK Fn14 block,LMP1 NFkB inh,HSP90 refold inh,LGR2 inh,TROY NFkB inh
COc1cccc(S(=O)(=O)N(C)C[C@@H]2Oc3cc(C4=CCCCC4)ccc3S(=O)(=O)N([C@@H](C)CO)C[C@@H]2C)c1,-,-,-,-,0,-
CNC(=O)C(=O)NCCN1CCN(C(=O)c2ccc([N+](=O)[O-])cc2)CC1,0,0,0,0,-,0
CC(C)CC1NC(=O)c2cccnc2-n2c1nc1cc(F)c(F)cc1c2=O (stereo not drawn),0,0,0,-,0,0
Cc1cc(OCc2cc(C(=O)N3CCN(CC4CC4)CC3)no2)cc(C)c1Cl,0,0,0,0,0,0
Cn1cnnc1SCC(=O)n1c2ccccc2c2ccccc21,0,0,46,0,-,0
CCC(=O)N(C)C[C@H]1Oc2cc(-c3ccccc3)ccc2S(=O)(=O)N([C@H](C)CO)C[C@H]1C,-,-,-,-,0,-
CCOC(=O)C1=C(O)/C(=C/c2ccc(-c3ccccc3C(=O)O)o2)SC1=Nc1ccc(C)cc1,0,58,0,-,0,0
O=C(O)c1cccc(N2C(=O)/C(=C/c3ccc([N+](=O)[O-])cc3)C=C2c2ccccc2)c1,0,52,0,0,?,0
C[C@H](CO)N1C[C@H](C)[C@@H](CN(C)S(=O)(=O)c2ccc(Cl)cc2)Oc2c(NC(=O)Nc3ccc(F)cc3)cccc2C1=O,-,-,-,-,0,-
COc1ccc(-n2ncc3c(NCC(C)C)ncnc32)cc1,0,50,0,0,0,0
CCCCC[n+]1ccn(C2=C([O-])c3ccccc3C(=O)/C2=N\S(=O)(=O)c2ccc(Cl)cc2)c1,4.9,0,0,0,0,0
O=C(C1CCCC1)N1[C@@H](CO)[C@@H](c2ccccc2)C12CN(CCC(F)(F)F)C2,-,-,-,-,0,-
Cc1ccc2nc(-c3ccc(NC(=O)C(C)Sc4nncs4)cc3)sc2c1 (stereo not drawn),0,89,0,-,58,73
COc1cc(C(=O)O/N=C(\N)c2ccc([N+](=O)[O-])cc2)cc(OC)c1OC,0,0,0,0,0,0
CCN(CC)S(=O)(=O)c1ccc(Cl)c(NC(=S)NC(=O)C2CCCC2)c1,0,56.3,0,-,0,54.5
C[C@H]1CN([C@@H](C)CO)C(=O)c2cccc(NC(=O)Nc3ccccc3)c2O[C@@H]1CN(C)C,-,-,-,-,0,-
Cc1nc2cc(NCc3cc([N+](=O)[O-])ccc3O)ccc2n1Cc1ccccc1,0,53,0,0,0,80
N#C[C@@H]1N[C@@H](CO)[C@@H]1c1ccc(C#CC2CCCC2)cc1,-,-,-,-,0,-
C[C@H](CO)N1C[C@H](C)[C@H](CN(C)S(=O)(=O)c2ccccc2)Oc2ccc(N(C)C)cc2CC1=O,-,-,-,-,0,-
O=C(O)c1ccc(/C=C2\COc3ccccc3C2=O)cc1,0,78,0,0,0,0
Cc1cc(=O)[nH]c(NC(=O)Cc2ccccc2)n1,0,0,0,-,0,0
COc1ccc(NC(=O)c2oc3ccccc3c2NC(=O)c2ccco2)cc1,0,55,0,0,0,0
C[C@H]1CN([C@@H](C)CO)C(=O)c2ccccc2-c2ccccc2CO[C@H]1CN(C)C(=O)Nc1cccc(Cl)c1Cl,-,-,-,-,0,-
O=C(CCC(=O)NNC(=O)Nc1ccc(Cl)cc1)NCc1ccccc1,0,0,0,0,0,0
O=C(C[C@@H]1C[C@H]2c3cc(NC(=O)c4ccc5c(c4)OCO5)ccc3O[C@H]2[C@@H](CO)O1)NCc1ccc(Oc2ccccc2)cc1,-,-,-,-,52.5,-
SMILES,aDG glyco act,TWEAK Fn14 block,LMP1 NFkB inh,HSP90 refold inh,LGR2 inh,TROY NFkB inh
COc1cc(/C=C2\CC/C(=C\c3cc(OC)c(O)c(OC)c3)C2=O)cc(OC)c1O,0,80,0,0,-,0
CC(C)(C)OC(=O)NCCCCCNC(=O)c1nc[nH]c1C(=O)NCc1ccc(CNC(=O)OC(C)(C)C)cc1,0,96,0,-,-,64
CCCNC(=O)C[C@H]1CC[C@H]2[C@@H](COc3ccc(NC(=O)C4CCOCC4)cc3C(=O)N2C)O1,-,-,-,-,0,-
Oc1cccc(/C=N/NC(=S)NCCN2CCOCC2)c1O,0,0,48,0,0,0
CC(C)(C)n1cnc2cc(NCc3ccc(Br)cc3)ccc21,0,0,0,0,0,0
CCOC(=O)C(NCc1ccco1)(NC(=O)c1ccccc1)C(F)(F)F (stereo not drawn),0,87,0,0,-,0
COc1ccc(/C=C/C(=O)c2ccc(NC3=NCCCS3)cc2)cc1OC,0,71.9,0,0,0,0
CC(C)(C)OC(=O)NCCCCCNC(=O)c1nc[nH]c1C(=O)NCCCCCNC(=O)OC(C)(C)C,0,65,0,-,102,58
CCN1[C@H](C(=O)NCC(F)(F)F)[C@@H](CO)[C@@H]2Cn3c(ccc(-c4ccccc4)c3=O)[C@@H]21,-,-,-,-,0,-
O=S(=O)(c1cccs1)N1CCN(CC(O)COc2cc(Cl)ccc2Cl)CC1 (stereo not drawn),0,0,0,0,0,51.6
O=C(C[C@@H]1C=C[C@H](NC(=O)Nc2cccc(F)c2)[C@@H](CO)O1)NCC1CCCCC1,-,-,-,-,0,-
Cc1noc(C)c1S(=O)(=O)N(C)C[C@@H]1OCCCC[C@@H](C)Oc2ccc(NC(=O)Nc3cccc4ccccc34)cc2C(=O)N([C@@H](C)CO)C[C@H]1C,-,-,-,-,0,-
COc1cc(/C=C2\COC/C(=C\c3cc(OC)c(OC)c(OC)c3)C2=O)cc(OC)c1OC,0,102,91,0,-,78
O=C1NC(=Nc2ccccc2Cl)S/C1=C\c1cccc([N+](=O)[O-])c1,0,0,0,0,0,70
CC(=O)N(C)c1ccc(C=C2C=Cc3ccccc32)cc1,0,79,0,-,0,71
NC(=O)CC(NC(=O)Cc1cccc2ccccc12)c1ccc(NCc2ccc(F)cc2)c([N+](=O)[O-])c1 (stereo not drawn),0,0,52,-,0,0
CCC(=O)N1[C@H](CO)[C@H](c2ccccc2)[C@H]1CN(CC)C(=O)c1ccc(F)cc1,-,-,-,-,0,-
N#C[C@@H]1[C@H](c2ccc(C#Cc3cccc(F)c3)cc2)[C@@H](CO)N1C(=O)C1CC1,-,-,-,-,54,-
COc1ccc(C(CNC(=O)C(C)c2ccc3cc(OC)ccc3c2)N(C)C)cc1 (stereo not drawn),0,63,0,0,0,0
CC(C)C#Cc1ccc2c(c1)O[C@H](CN(C)S(C)(=O)=O)[C@H](C)CN([C@H](C)CO)S2(=O)=O,-,-,-,-,0,-
CO[C@H]1CN(C)C(=O)c2cc(NC(=O)C3CCC3)ccc2OC[C@H](C)N(Cc2ccncc2)C[C@@H]1C,-,-,-,-,0,-
Cc1noc(C)c1S(=O)(=O)Nc1ccc2c(c1)C(=O)N([C@@H](C)CO)C[C@@H](C)[C@H](CN(C)Cc1ccncc1)OCCCC[C@H](C)O2,-,-,-,-,0,-
C[C@H](O)C#Cc1cnc2c(c1)C(=O)N([C@H](C)CO)C[C@@H](C)[C@@H](CN(C)C(=O)CN1CCOCC1)O2,-,-,-,-,0,-
O=C1c2cccc3cccc(c23)C(=O)N1Cc1cccnc1,0,0,0,0,0,0
O=C(Nc1cccc(S(=O)(=O)N2CCCCC2)c1)Nc1ccc(Cl)cc1Cl,0,83,0,0,0,59
CC(C)CC#Cc1ccc2c(c1)O[C@H](CN(C)C(=O)c1cnccn1)[C@H](C)CN([C@@H](C)CO)S2(=O)=O,-,-,-,-,0,-
CC1N(C)c2cc(NC(=O)c3ccco3)ccc2C1(C)C (stereo not drawn),0,0,0,0,0,53
Cc1c(Cl)cccc1NC(=S)N=Nc1c(O)n(CN2CCOCC2)c2ccccc12,0,105,0,0,-,0
O=C1/C(=C/c2ccccc2O)SC(=S)N1Cc1cccnc1,0,0,0,0,83,0

# Source: PubChem BioAssay
